SF1 inhibitor: inhibitors of human SF-1, primary screen, cell-based, CHO-K1, Gal4-SF-1 LBD, luciferase luminescence | 65,000 compounds, 0.55% hits | AID 525, 2006 | inhibition, % at 10 µM | CHO-K1 Gal4-SF-1 LBD luciferase reporter | Steroidogenic factor 1 (Homo sapiens), Q13285;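 active = inhibition above the mean inhibition of all tested compounds plus 3 SD, cut at about 48% in these data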;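 note: 0% = SF-1 transfected cells with DMSO and 100% = mock-transfected cells lacking SF-1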
Target sequence (Q13285 whole entry, looked up, the tested form may be a part): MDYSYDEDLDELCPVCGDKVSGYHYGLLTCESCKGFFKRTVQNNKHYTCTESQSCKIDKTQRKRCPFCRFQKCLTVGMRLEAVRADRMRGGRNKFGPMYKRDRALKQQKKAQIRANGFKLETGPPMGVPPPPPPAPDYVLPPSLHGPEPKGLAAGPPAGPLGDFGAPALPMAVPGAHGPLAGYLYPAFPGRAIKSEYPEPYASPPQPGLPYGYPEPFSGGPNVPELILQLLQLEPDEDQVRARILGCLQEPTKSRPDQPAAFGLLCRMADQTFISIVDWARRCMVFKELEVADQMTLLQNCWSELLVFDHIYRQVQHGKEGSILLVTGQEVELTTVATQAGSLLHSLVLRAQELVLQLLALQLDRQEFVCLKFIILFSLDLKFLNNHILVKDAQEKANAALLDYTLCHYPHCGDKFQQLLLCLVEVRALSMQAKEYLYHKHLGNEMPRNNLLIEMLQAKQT
* marks the source's active call; other numbers are inactive results. Many of the other results were omitted from the sample, so hits are more common in it than they were.

SMILES	SF1 inhibitor
COc1ccc(CNC(=O)c2cccc(N3CCCC3=O)c2)cc1	-23.5
Cc1c(C(=O)N2CCOCC2)sc2nc(-c3ccccc3)cn12	-82.4
CCCn1c(NC(=O)C2CCN(S(=O)(=O)c3cccs3)CC2)nc2ccccc21	20.0
Clc1ccc(OCc2nn3c(-c4ccccc4)nnc3s2)c(Cl)c1	10.0
CCOc1ccccc1N(CC(=O)Nc1ccc(C)cc1)S(C)(=O)=O	1.7
Cc1ccc(-n2ncc3c(N4CCCC(C)C4)ncnc32)c(C)c1 (stereo unspecified)	-58.7
Cc1occc1C(=O)n1nnc2ccccc21	4.6
Cc1ccc(-n2ncc3c(N4CCCC4)ncnc32)c(C)c1	-66.0
CCOC(=O)N1CCC(NC(=O)C2CCCN(S(=O)(=O)c3cccnc3)C2)CC1 (stereo unspecified)	5.6
O=C(O)c1ccccc1C1=Nc2ccc(O)cc2Oc2cc(O)ccc21	11.5
COc1ccc(CC(=O)Nc2cccc(-c3nnc(-c4cccc(C)c4)o3)c2)cc1OC	93.3*
Cc1ccc(CNc2nc3ccccc3s2)s1	61.4*
Cn1c(=O)c2cc(S(=O)(=O)NCCC(=O)NCCC3=CCCCC3)ccc2n(C)c1=O	12.0
Cc1nn(-c2nc3ccccc3s2)c(N)c1-c1ccccc1	-60.0
Cc1ccc(-c2ccc(OCC(=O)N3CCOCC3)cc2)cc1	1.8
Cc1noc(C)c1CSc1nc2ccccc2s1	-18.7
Cc1ccc(C)c(CN2CCCNC2=O)c1	11.1
CCC(=O)Nc1cccc(-c2nc3ccccc3c(=O)o2)c1	22.2
COc1ccc(NC(=O)c2ccco2)c(NC(=O)Cc2cccs2)c1	-6.6
COc1ccc(C(=O)CSc2nc3nc(C)cc(C)n3n2)cc1OC	4.4
COc1cccc(NC(=O)C2CCCN(S(=O)(=O)c3cccc4cccnc34)C2)c1 (stereo unspecified)	4.4
Cn1cnnc1SCc1ccc(-c2ccc(Br)cc2)o1	5.4
O=C(NCc1ccc(N2CCCC2=O)cc1)c1cn(Cc2ccccc2)nn1	-6.9
COc1ccc(Cl)cc1N(C)C(=O)CCNC(=O)Cn1cnc2ccccc2c1=O	-6.9
O=C(Cn1cc2c(n1)CCCC2)Nc1cc(-c2cccc(Cl)c2)no1	-9.4
SMILES	SF1 inhibitor
O=C(c1cc2c(=O)oc3ccccc3c2s1)N1CCN(c2ncccn2)CC1	-3.6
O=C1c2ccccc2C(=O)N1CCN1CCc2ccccc21	-52.5
Cc1ccc(-c2csc3n[nH]c(=S)n23)cc1	-0.2
COC(=O)c1sc(NC(=O)CSc2nnnn2-c2ccc(C)cc2C)nc1C	21.5
COCCN(C(=O)Nc1ccccc1)c1ccccc1C	-4.6
COc1ccc2c(c1OC)C(=O)N(c1cccc(C(F)(F)F)c1)C2	-58.8
CCOc1ccc(-c2cc(CCCC(=O)NCCCOC)no2)cc1	57.9*
COc1ccc(C(=O)Nc2cccc(OC)c2)cc1	-81.2
COC(=O)C1=[N+]([O-])OC(C(=O)OC)C1c1c[nH]c2ccccc12 (stereo unspecified)	5.2
Cc1ccnc(SCC(=O)Nc2sc3c(c2C#N)CCCC3)n1	76.0*
COCCn1c(C)cc(C(=O)CSc2nnc(C)s2)c1C	68.0*
COc1ccc(C(=O)NC(=O)Nc2cc(C)ccn2)cc1	88.8*
c1ccc(CCCc2nc(-c3ccccn3)no2)cc1	-56.8
c1ccc(Cn2c(-c3ccco3)nc3nc4ccccc4nc32)cc1	-81.8
Cc1cc(Nc2ccccc2)n(-c2ccccc2)n1	6.1
CCC(=O)NC1(C(F)(F)F)C(=O)NC(C)=C1C#N (stereo unspecified)	12.0
CCc1ccc2oc(-c3cc(N=Cc4cccc(OC)c4O)ccc3O)nc2c1	50.6*
CCN(CC)S(=O)(=O)c1ccc(NC(=O)c2ccccn2)cc1	-55.0
O=c1cc(NCC2CCCO2)[nH]c(=O)n1-c1ccc(Cl)cc1 (stereo unspecified)	-7.9
Cc1ccc(-c2nc(-c3ccccn3)no2)cc1Cl	85.8*
COc1ccc(OCc2cccc(C(=O)O)c2)cc1	94.5*
CC(=O)Nc1cccc(-c2nnc(-c3ccccc3)o2)c1	-50.6
COc1cc(CSc2nnnn2-c2ccc(C)cc2)cc(OC)c1OC	62.0*
COc1nc(C)nc2c1sc(=S)n2C	-24.2
COc1cccc(-c2nnc(SCC(=O)OC(C)C)n2Cc2ccco2)c1	15.3
SMILES	SF1 inhibitor
COc1ccc(OC)c(-c2cc(C(=O)NCc3ccco3)no2)c1	2.6
CCn1cnc2c1c(=O)n(CC(=O)Nc1cc(C)on1)c(=O)n2Cc1ccccc1	-0.5
Cc1c(NC(=O)CCCCCN2C(=O)C3C4C=CC(C4)C3C2=O)c(=O)n(-c2ccccc2)n1C (stereo unspecified)	-10.6
C#CC(C)(C)NC(=O)c1ccccc1OC	-10.6
Cc1ccc(-c2nc3nc4ccccc4nc3n2Cc2ccco2)cc1	58.6*
Cc1cc(NS(=O)(=O)c2ccccc2)n(-c2ccccc2)n1	1.2
O=C(COc1ccccc1Cl)Nc1ccc(Cl)cn1	-74.5
Cc1cc(C)n(-c2nc(NC(C)C)nc(NC(C)C)n2)n1	53.1*
CC(=O)c1cccc(S(=O)(=O)N2CCN(c3nc4cc(C)cc(C)c4cc3C#N)CC2)c1	1.3
c1ccc(/N=C2\N=C(Nc3ccccn3)c3ccccc32)nc1	86.5*
CCOC(=O)c1nnn(-c2nn3nnnc3c3ccccc23)c1C	0.2
COc1cccc(-c2nc(-c3ccccn3)no2)c1OC	-50.1
CC(=O)OC1CC2(C)C(=O)CCC2C2CCc3cc(O)ccc3C12 (stereo unspecified)	7.6
O=C(c1ccc2c(c1)OCO2)N1CCN(c2ccc(F)cc2)CC1	-7.1
COc1ccc(-n2c(Cc3cccn3C)nnc2SCC(=O)Nc2cccc(OC)c2)cc1	-10.3
CCN(CC)S(=O)(=O)c1ccc2oc(C(=O)NCC3COc4ccccc4O3)c(C)c2c1 (stereo unspecified)	6.4
c1ccc(Nc2nc3ccccc3[nH]2)nc1	-54.7
CCC(CC)c1nc(NCCC(=O)O)c2ccccc2n1	6.1
CC1CCCN(c2ncnc3c2cnn3-c2ccc(Cl)cc2)C1 (stereo unspecified)	85.5*
CCOC(=O)CSc1nc(-c2ccc3c(c2)OCO3)ccc1C#N	-63.6
Cc1nnc(SC(=O)N2c3ccccc3Sc3ccccc32)s1	65.1*
CCOc1ccc(S(=O)(=O)Nc2ccccc2C(=O)NCC2CCCO2)cc1 (stereo unspecified)	10.0
CCOc1cc(C(=O)Nc2ccc(S(=O)(=O)N3CCOCC3)cc2)cc(OCC)c1OCC	-12.5
CCOCCCN(C(=O)c1ccco1)C(C(=O)NC1CCCC1)c1cccc(OC)c1OC (stereo unspecified)	10.0
Cc1occc1C(=O)N1CCN(c2ccc(Cl)c(Cl)c2)CC1	55.8*
SMILES	SF1 inhibitor
CCOC(=O)c1c(C)[nH]c(C(=O)C(C)OC(=O)c2cccc(OCc3c(C)noc3C)c2)c1C (stereo unspecified)	80.7*
Cc1ccc(S(=O)(=O)NCC(=O)OCN2C(=O)c3ccccc3C2=O)cc1	1.3
Cc1cc(C)nc(-n2nc(C)cc2Nc2ccccc2)n1	19.5
O=C(Cc1ccc(Cl)cc1)Nc1ccc(-c2nnc(-c3ccco3)o2)cc1	52.8*
CCn1c(SCc2cccnc2)nnc1-c1c[nH]c2ccccc12	1.2
Cc1csc2nc(CNS(=O)(=O)c3ccc4c(c3)CCCC4)cn12	-14.5
